# Shown are actives, neighbours in structure and some others; about 3.2% of the full set was active somewhere.
# LGR2 inh = inhibitors of bursicon-induced LGR2 CRE-luciferase signal, primary screen, cell-based, HEK293, CRE-luciferase reporter, bursicon stimulation; bursicon-stimulated, 4 h; inhibition, % at 9.99 µM; actives 0.35% (n = 380,000); AID 720647, 2013;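 active = drop in luminescence signal, shown as inhibition above about 50% in the replicate tests, limit read from the data, passing the limit was not always enough; inconclusive = probably only some replicates passing the limit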;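 also: agonist challenge used bursicon conditioned medium at about half maximal strength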
# TROY signal inh = inhibitors of TROY-driven NF-kB signaling, primary screen, Q293 LMP1-TROYcd cells, NF-kB luciferase, uHTS; actives 0.98% (n = 360,000); inhibition, % at 10 µM; Q293 LMP1-TROYcd NF-kB luciferase reporter, 4 h;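 active = compounds whose plate-normalised and pattern-corrected inhibition of the luciferase reporter signal at the single screening dose is 50% or more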
# TWEAK Fn14 block = inhibitors of TWEAK-Fn14 signaling, primary screen, luciferase reporter cells, uHTS. TWEAK-stimulated Fn14 reporter cells, luciferase luminescence, 8 h. inhibition, % at 10 µM. actives 2% (n = 360,000); in the data active = inhibition above about 50%
# PAX8 reporter = inhibitors of PAX8-driven TPO luciferase reporter, primary screen, RMG-I cells, single concentration; SteadyGlo, 24 h; inhibition, % at 12.6 µM; actives 1.2% (n = 360,000);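 active = mean replicate inhibition at least 60% with every replicate also reaching 60%; inconclusive = only one of the two criteria is met; inactive = mean below 60% and not all replicates reaching 60%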;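 also: luciferase light reporting Pax8 driven TPO promoter activity; plate controls were median of neutral control wells for no effect and mitoxantrone controls for full effect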
# EWS-Fli block = EWS/Fli-driven NR0B1 reporter inhibitors, primary screen, A673 cells, NR0B1 luciferase, luminescence, MLPCN library; viability-normalised; inhibition, % at 12.6 µM; actives 0.67% (n = 350,000); AID 651661, 2012;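 active = mean inhibition of at least 50% after viability correction, with every replicate also passing that limit; inconclusive = mean reaches 50% but only one of two replicates passes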;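 also: firefly luciferase signal divided by Alamar Blue viability fluorescence both relative to DMSO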
# EBV LMP1 NFkB = EBV LMP1-driven NF-kappaB luciferase reporter inhibitors, primary screen, cell-based, luminescence, single point | inhibition, % at 12.5 µM | LMP1-induced NF-kappaB luciferase reporter cells | actives 0.69% (n = 350,000); in the data active = inhibition above about 41%; inconclusive = no clear call, values can overlap the other calls;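 also: 0% = neutral control wells and 100% = reference inhibitor control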
# An asterisk follows results filed as active; ? = inconclusive; . = no result given.
SMILES,LGR2 inh,TROY signal inh,TWEAK Fn14 block,PAX8 reporter,EWS-Fli block,EBV LMP1 NFkB
CCCN(CC)c1ncnc2[nH]ncc12,17,40,67*,-41,-8,43*
CC(=O)Oc1ccc2occ(-c3ccccc3)c2c1,-33,24,54*,-109,-57,-1
CN(C)CCC1(C2=CCCC2)CC/C(=C/c2ccc(Cl)cc2)C1=O (stereo not drawn),69*,8,-3,36,-2,9
CCOc1ccc2[nH]c(=O)c(CN(CCN3CCCC3)C(=S)Nc3ccccc3OCC)cc2c1,3,10,-15,4,55*,-6
COc1cccc(-c2ccc([C@H]3[C@@H](CO)N4C(=O)CN(C(=O)c5cccnc5)C[C@H]34)cc2)c1,4,.,.,-10,-2,.
O=C(Cc1nnc(NC(=O)c2ccccc2)s1)N/N=C/c1ccc(O)cc1,-9,-4,58*,-2,3,2
CC(=O)c1ccc(NS(=O)(=O)c2cccc(C(=O)Nc3ccccc3C(=O)O)c2)cc1,-11,13,82*,10,7,10
C[C@@H]1CN([C@@H](C)CO)C(=O)Cc2cc(NS(=O)(=O)c3cn(C)cn3)ccc2O[C@H]1CN(C)C(=O)Nc1ccc2c(c1)OCO2,-8,.,.,-27,-11,.
CC(C)NC(=O)N(C)C[C@H]1OCCCC[C@H](C)Oc2ccc(NC(=O)Nc3cccc4ccccc34)cc2C(=O)N([C@H](C)CO)C[C@@H]1C,-1,.,.,-5,8,.
Clc1ccc(Nc2ncnc3c2cnn3-c2ccccc2)cc1,-17,-12,46,-172,-161,-27
O=C(Cn1c2ccccc2c(=O)c2ccccc21)N/N=C/c1cc([N+](=O)[O-])ccc1N1CCCCCC1,.,5,1,12,.,20
COc1ccc(S(=O)(=O)Nc2ccc3c(c2)C(=O)N([C@@H](C)CO)C[C@H](C)[C@@H](CN(C)S(=O)(=O)c2ccc(Cl)cc2)OCCCC[C@@H](C)O3)cc1,15,.,.,67*,-6,.
COc1cc(C(=O)N2CCN(c3cccc(C)c3C)CC2)cc(OC)c1OC,6,8,2,52,61*,11
CC(C)CNc1ncnc2c1ncn2[C@H]1CN(Cc2ccc(-c3ccccc3)cc2)C[C@@H](CO)O1,15,28,51*,32,5,.
COc1cc2c(oc(=O)c3cc(C)cc(OC)c32)c2c(C3OC(C)C(O)C(C)(O)C3O)ccc(O)c12 (stereo not drawn),17,11,-3,.,37,78*
CS(=O)(=O)N1CC(=O)N2[C@H](C1)[C@H](c1ccc(C#CCc3ccccc3)cc1)[C@@H]2CO,-3,.,.,18,-9,.
O=C(N/N=C/c1cc(Br)ccc1O)c1ccccc1Cl,2,-64,-17,13,12,51*
CS(=O)(=O)N(CC(=O)Nc1ccccc1C(=O)NCc1ccco1)c1ccc2c(c1)OCCO2,.,20,0,.,.,1
COc1cccc(CN2CCCCN3[C@H](CO)[C@@H](c4ccc(C#Cc5cccnc5)cc4)[C@H]3C2)c1,-8,.,.,21,69*,.
CN(C)CC(=O)N[C@@H]1CC[C@H](CC(=O)NCc2ccccc2F)O[C@H]1CO,11,.,.,-11,-10,.
CC(=O)N[C@@H]1C=C[C@@H](CC(=O)NCc2ccc(Cl)cc2)O[C@H]1CO,6,.,.,-10,1,.
COCCn1c(C)c(C)c2c(NCCc3ccccc3)ncnc21,35,80*,-59,-26,38,4
CC1OC(Nc2ccc(N=Nc3ccccc3)cc2)C(O)C(O)C1O (stereo not drawn),-62,-40,-21,-122,-45,-18
COc1ccc(NC(=O)Nc2ccc3c(c2)[C@@H]2C[C@@H](CC(=O)N4CCc5ccccc5C4)O[C@H](CO)[C@@H]2O3)cc1,5,.,.,71*,-6,.
N=c1n(Cc2ccccc2)c2ccccc2n1CC(O)COc1ccc(Cl)cc1Cl (stereo not drawn),101*,60*,29,93*,62*,-13
SMILES,LGR2 inh,TROY signal inh,TWEAK Fn14 block,PAX8 reporter,EWS-Fli block,EBV LMP1 NFkB
CC(=O)Nc1ccc2c(c1)C(=O)N(C)[C@H]1CC[C@H](CC(=O)N3CCc4ccccc4C3)O[C@@H]1CO2,3,.,.,-2,6,.
Nc1ccc(/C=C/C(=O)c2ccco2)cc1,-92,-31,-7,-93,-64,9
O=C(NCc1nnnn1-c1ccc(F)cc1)c1ccc([N+](=O)[O-])o1,-3,-21,23,70*,8,-24
C=CCn1c(SCC(=O)Nc2sccc2C(N)=O)nc2sc(C)c(C)c2c1=O,.,51*,49,.,.,-3
Cc1cc(C)c(C)c(OCC(=O)O/N=C(\N)c2ccccn2)c1,-28,-37,-31,.,.,-12
Cc1ccc(C)c(/C=N/n2cc(-c3ccccc3)[nH]c2=S)c1,-32,53*,14,21,32,9
O=C1/C(=C/c2ccccc2)CCc2ccc(Cl)nc21,70*,21,72*,1,-5,6
C[C@@H]1CN([C@H](C)CO)C(=O)Cc2cc(NC(=O)Cc3ccccc3)ccc2O[C@@H]1CN(C)Cc1ccc(C(=O)Nc2ccccc2N)cc1,-13,.,.,11,13,.
COc1ccc(S(=O)(=O)NCCSCc2ccco2)cc1,24,.,72*,.,.,-12
CCCC(O)C#Cc1cnc2c(c1)C(=O)N([C@H](C)CO)C[C@H](C)[C@H](CN(C)C(=O)Nc1ccc3c(c1)OCO3)O2 (stereo partly drawn),34,.,.,5,0,.
Cc1cccc(NC(=O)Nc2ccc3c(c2)C(=O)N(C)[C@@H]2CC[C@@H](CC(=O)NCc4ccccc4Cl)O[C@@H]2CO3)c1,-1,.,.,45,8,.

# Bioassay records (PubChem)
